An excerpt weighted towards active compounds, which were near 2.3% of everything screened.
POLI inh = qHTS for Inhibitors of Polymerase Iota; 1% of 390,000 active; Pol iota fluorescent replication assay, 10 min; Potency, µM (series often up to 115 µM), for inactives: at the highest dose activity, negative = inhibition, usual class: inhibitors; DNA polymerase iota (Homo sapiens), Q9UNA4; AID 588590, 2011
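Pol iota at 10 nM preincubated 15 min with compounds at room temperature; reaction started with fluorescent substrate, 50 nM final. Fluorescence read kinetically at 0 and 10 min; buffer-only wells as negative control.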
WRN inhibitor = qHTS for Inhibitors of WRN Helicase; Bifunctional 3'-5' exonuclease/ATP-dependent helicase WRN (Homo sapiens), Q14191; WRN helicase unwinding, fluorescent forked duplex, kinetic; Potency, µM (series often up to 114 µM), for inactives: top-dose activity change, negative = inhibition, hits mostly inhibitors; 0.46% of 360,000 active; AID 651768, 2012; also: % is scaled to controls: 0 for no effect and ±100 for the full control effect; nearly all actives have a fitted effect of over 55% in size
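Kinetic red-fluorescence monitoring (525/598 nm) tracks WRN helicase activity after 100 nM fluorophore-quencher forked duplex and 2 mM ATP are added to 20 nM enzyme pretreated 15 min at room temperature with compound.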
POLH inh = qHTS for Inhibitors of Polymerase Eta | recombinant Pol eta, fluorescent DNA replication assay | AID 588591, 2011 | Potency, µM (titrated, usually from 114 µM), for the others: at the top dose activity change, negative = inhibition, hits mostly inhibitors | 1.2% of 390,000 active; also: % is scaled to controls: 0 for no effect and ±100 for the full control effect
Target sequence (Q9Y253 whole entry, looked up): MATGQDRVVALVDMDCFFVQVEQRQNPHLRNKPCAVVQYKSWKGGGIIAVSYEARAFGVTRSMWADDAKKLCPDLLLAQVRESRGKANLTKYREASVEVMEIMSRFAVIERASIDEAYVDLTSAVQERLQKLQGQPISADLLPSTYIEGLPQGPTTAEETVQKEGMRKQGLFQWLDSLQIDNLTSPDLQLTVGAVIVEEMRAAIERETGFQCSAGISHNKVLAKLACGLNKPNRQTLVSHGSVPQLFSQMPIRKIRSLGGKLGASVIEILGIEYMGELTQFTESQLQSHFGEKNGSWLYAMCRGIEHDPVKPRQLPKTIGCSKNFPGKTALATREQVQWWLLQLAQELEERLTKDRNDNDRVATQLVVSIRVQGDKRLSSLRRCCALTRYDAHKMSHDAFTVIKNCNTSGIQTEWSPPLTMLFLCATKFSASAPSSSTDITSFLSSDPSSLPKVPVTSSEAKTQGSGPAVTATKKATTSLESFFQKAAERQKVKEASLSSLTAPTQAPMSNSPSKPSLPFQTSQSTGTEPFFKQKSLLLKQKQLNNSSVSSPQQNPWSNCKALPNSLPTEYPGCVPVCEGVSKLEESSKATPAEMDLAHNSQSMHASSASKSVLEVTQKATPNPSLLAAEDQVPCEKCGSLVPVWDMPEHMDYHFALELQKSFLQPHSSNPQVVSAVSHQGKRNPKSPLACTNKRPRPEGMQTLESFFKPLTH
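Fluorescent replication assay: 50 nM final substrate added after a 15 min room-temperature compound preincubation with 10 nM enzyme. Signal taken at 0 min and again at 10 min.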
POLB inh = qHTS Assay for Inhibitors of DNA Polymerase Beta; Potency, µM (doses to about 114 µM), without a hit: at the highest dose activity change, negative = inhibition, usual class: inhibitors; Pol beta primer extension/strand displacement, fluorescence kinetic; 1.3% of 340,000 active; P06746; also: % is scaled to controls: 0 for no effect and ±100 for the full control effect
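Values derive from four-parameter Hill fits of normalized kinetic data: reads at 0 and 10 min following addition of 50 nM substrate to 10 nM Pol beta preincubated 15 min with compound.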
POLK inh = qHTS for Inhibitors of Polymerase Kappa. DNA polymerase kappa (Homo sapiens), Q9UBT6. purified Pol kappa, fluorescent DNA synthesis assay, 10 min. Potency, µM (series often up to 107 µM), without a hit: at the highest dose activity, negative = inhibition, actives largely listed as inhibitors. 0.53% of 400,000 active. AID 588579, 2011; also: % is scaled to controls: 0 for no effect and ±100 for the full control effect
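Readout: fluorescence, taken kinetically at 0 and 10 min. Conditions: 10 nM Pol kappa, 15 min RT compound preincubation, 50 nM substrate final. Controls: enzyme-free buffer wells.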
* marks the source's active call; other numbers are inactive results; u = inconclusive; x = not tested or not shown; ! = a repeat was not active; [ ] = dose if it differs, or a comment. Calls follow the shape of the dose curve; as a rule, active = well fitted curve in the direction sought with a large enough effect; inconclusive = small, poorly fitted or top-dose-only effect, or another doubt; inactive = no such curve, though single readings can be large; an effect the other way counts as inactive or inconclusive. Potency is read from the fitted curve at half-maximal effect.

SMILES	POLI inh	WRN inhibitor	POLH inh	POLB inh	POLK inh
CCOC(=O)c1[nH]c2ccccc2c1NC(=O)c1cc(OC)cc(OC)c1	-19%	x	-5%	2%	8%
CCOC(=O)c1ccccc1NC(=O)Cn1c(=O)n(Cc2ccc(C(=O)NCc3ccc4c(c3)OCO4)cc2)c(=O)c2ccccc21	0%	x	-9%	-21%	-3%
Cc1cc(NC(=O)c2ccc([N+](=O)[O-])o2)ccc1NC(=O)c1ccco1	u	-9%	u	u	-27%
O=C(O)Cn1cc(/C=C/[N+](=O)[O-])c2ccccc21	28µM*	-5%[11.6 µM]	45µM*	6%	-21%
Cc1ccc(S(=O)(=O)/N=C2/C=C(C3C(=O)CC(C)(C)CC3=O)C(=O)c3ccccc32)cc1	u	17µM*	-12%	u	-25%
NCCNCCN	x	x	x	x	1.1µM*
O=C1CN(S(=O)(=O)c2cc(Br)ccc2Br)CCN1	10%	6%	-11%	x	8%
O=c1[nH]/c(=C/c2ccc3c(c2)OCO3)c(=O)[nH]/c1=C/c1ccc2c(c1)OCO2	45%	x	x	x	15%
N#CCC(=O)Nc1ccc(C(=O)OCC(=O)NC2CCCc3ccccc32)cc1 (stereo unspecified)	u	4%[11.6 µM]	40µM*	x	-38%
CN(C)c1ccc(N=Nc2ccc(S(=O)(=O)O)cc2)cc1	1%	x	x	x	-16%
CC[C@H](C)N	x	x	x	x	10%[60.1 µM]
CNC(=O)C1CC(=O)N(CCc2ccccc2)C(=Nc2ccc(OC)cc2)S1 (stereo unspecified)	33%	-1%	-11%	1%	-7%
CCc1cccc(NC(=O)c2ccc(Cn3c(=O)[nH]c4ccsc4c3=O)cc2)c1	-7%	-28%[11.6 µM]	u	45µM*	1%
O=C(CSc1nc(-c2ccco2)nc2cc(=O)[nH]n12)Nc1ccc(F)cc1	u	x	2%	40µM*	-17%
COc1ccc(CNC(=O)C2CCN(c3nc4ccc(C)cc4[nH]3)CC2)cc1	7%	x	-22%	-10%	8%[60.1 µM]
COc1cc(/C=C/C(=O)c2ccc3c(c2)OCO3)cc(Cl)c1O	20µM*	-3%[11.6 µM]	40µM*	40µM*	u
C=CC(=O)Oc1ccc(N2Cc3ccccc3C2=O)cc1	40µM*	56µM*	32µM*	x	-38%
O=c1cc(CN2CCN(c3ccccc3)CC2)nc2scc(-c3ccccc3)n12	56µM*	-2%	-23%	40µM*	-42%
O=C1C(Cl)=C(NS(=O)(=O)c2ccc([N+](=O)[O-])cc2)C(=O)c2ccccc21	u	79µM*	u	2%	0%
COc1ccc(-c2nc(SCC(=O)Nc3ccc4c(c3)OCCO4)c(-c3ccc(F)cc3)[nH]2)cc1	u	x	-17%	40µM*	-26%
COc1ccc(OCC(=O)Nc2ccc3c(c2)nc(CCn2ccccc2=O)n3C)cc1	56µM*	6%[11.6 µM]	-5%	u	-31%
COc1ccc(C(=O)Nc2cccc(NC(C)=O)c2)cc1OC	u	-6%	u	8.9µM*	u
CCOC(=O)c1c(N)sc(=S)c2c1CCC2	u	-28%	u	8.9µM*	-29%
Cc1ccccc1-n1c2nc(=O)n(C)c(=O)c-2cc2ccccc21	-8%	-2%	-14%	23%	-5%
C/C(=N\Nc1nc(-c2cc(C)ccc2C)cs1)c1cc2c(ccc3ccccc32)oc1=O	u	-30%	-18%	u	79µM*
SMILES	POLI inh	WRN inhibitor	POLH inh	POLB inh	POLK inh
N[C@H](C(=O)O)C1[C@H](C(=O)O)[C@H]1C(=O)O (stereo partly specified)	x	x	x	x	-7%[19.4 µM]
COc1ccc(C(CC(=O)N2CCN(c3ccccc3)CC2)c2c(OC)cc(OC)c3c(-c4ccccc4)cc(=O)oc23)cc1 (stereo unspecified)	x	x	x	8.9µM*	x
CCCCCC(=O)Cc1cc(O)cc2c1C(=O)Oc1cc(O)c(C(=O)O)c(CCCCC)c1O2	71µM*	45µM*	18µM*	45µM*	79µM*
COc1ccc(/C=C2\SC(N)=NC2=O)cc1Br	u	-32%	u	40µM*	-20%
Cc1nc(-c2ccc(Cl)cc2)sc1CCNC(=O)c1ccco1	0%	x	-14%	-9%	-8%[60.1 µM]
O=C(OCc1ccccc1)N1CCN(/[N+]([O-])=N/Oc2ccc([N+](=O)[O-])cc2[N+](=O)[O-])CC1	26%	x	x	x	-2%
O=C(COC(=O)CNC(=O)c1ccc(-c2ccccc2)cc1)NCc1ccco1	70%	-14%	-22%	8.9µM*	-10%
COc1cc(/C=C2/SC(=S)N(Cc3ccccc3)C2=O)ccc1OS(C)(=O)=O	-6%	0%	1%	8%	-5%
Cc1ccc(OCC(=O)N/N=C/C=C/c2ccco2)c(Br)c1	50µM*	-14%	-6%	-23%	79µM*
Cc1ccc2c(/C=C/c3c[nH]c4ccccc34)ccnc2c1C	40%	x	x	x	0%
CC(/C=C/C=C(\C)C(=O)O[C@@H]1O[C@H](CO[C@@H]2O[C@H](CO)[C@@H](O)[C@H](O)[C@H]2O)[C@@H](O)[C@H](O)[C@H]1O)=C\C=C\C=C(C)\C=C\C=C(/C)C(=O)O[C@@H]1O[C@H](CO[C@@H]2O[C@H](CO)[C@@H](O)[C@H](O)[C@H]2O)[C@@H](O)[C@H](O)[C@H]1O	x	x	x	x	21µM*
Cc1n[nH]c(C)c1CCOc1ccc(C(C)C)cc1	-8%	1%	-13%	-1%	-20%
Cc1nnc(NC(=O)Cc2cccs2)s1	45µM*	-16%[57.1 µM]	u	35µM*	u
CCOC(=O)c1ccc(N2C(=O)c3[nH]nc(-c4ccc(OC)cc4)c3C2c2ccc(C)cc2)cc1 (stereo unspecified)	19%	x	-21%	0%	-11%
Cc1ccc(N=c2ssnc2Cl)cc1	u	50µM*	-5%	2%	10%
O=C(Nc1ccc(S(=O)(=O)N2CCOCC2)cc1)c1ccc(=O)[nH]c1	u	-10%	-2%	13µM*	-28%
O=C(/C=C/c1ccncc1)c1ccc(NC(=O)c2ccccc2F)cc1	u	u	-15%	16µM*	-10%
COc1cc([N+](=O)[O-])ccc1NC(=O)Nc1cnccn1	-4%	-3%	79µM*	25%	10%
O=C(Nc1ccc2c(c1)OCO2)C1Cc2ccccc2CN1S(=O)(=O)c1cccs1 (stereo unspecified)	20µM*	-17%	u	16µM*	u
Cc1ccc(Cn2c(-n3nc(C)cc3C)nc3c2c(=O)[nH]c(=O)n3C)cc1	21%	7%	-7%	8%	-1%
CCOCCCNC(=O)c1ccc2c(=O)n(CCc3ccc(OC)c(OC)c3)c(=O)[nH]c2c1	14%	x	-16%	32%	-8%[60.1 µM]
CCOC(=O)Nc1cc2c(c(N)n1)N=C(c1ccccc1)CN2	u	56µM*	u	x	-24%
CC1Cc2cc(/C=C3/SC(=S)NC3=O)ccc2O1 (stereo unspecified)	-5%	-15%	9%	3%	-16%
O=C(/C=C/c1ccco1)Nc1ccc(S(=O)(=O)N2CCOCC2)cc1	12%	5%	-15%	0%	-17%
CCCOC(=O)C1=C(C)N(C)C(=O)NC1c1cc2c(cc1[N+](=O)[O-])OCO2 (stereo unspecified)	4.5µM*	-4%[11.6 µM]	-8%	u	79µM*

Source: PubChem BioAssay
